Test results: PubChem BioAssay AID1209 (Sanford-Burnham Center for Chemical Genomics, 2008)
In all, about 190,000 compounds went through this assay and about 810 (0.43%) were called active. This is one part of a sample in which actives are shown more often than they occur. Values without a mark were called inactive. Cut-off read from the data, not from the text of the source: active = inhibition above about 50%; inactive = the rest.

These compounds were tested against Mannose-6-phosphate isomerase (Homo sapiens) (UniProt P34949) (assay: MPI enzyme activity inhibition – biochemical, fluorescence intensity, coupled assay, primary screen (AID 1209;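 note: plate controls were DMSO vehicle for no effect and wells lacking substrate for full effect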)). Settings: purified PMI enzyme, at 20 µM, active compounds read high.
Sequence of Mannose-6-phosphate isomerase (Homo sapiens) (P34949 whole entry, looked up): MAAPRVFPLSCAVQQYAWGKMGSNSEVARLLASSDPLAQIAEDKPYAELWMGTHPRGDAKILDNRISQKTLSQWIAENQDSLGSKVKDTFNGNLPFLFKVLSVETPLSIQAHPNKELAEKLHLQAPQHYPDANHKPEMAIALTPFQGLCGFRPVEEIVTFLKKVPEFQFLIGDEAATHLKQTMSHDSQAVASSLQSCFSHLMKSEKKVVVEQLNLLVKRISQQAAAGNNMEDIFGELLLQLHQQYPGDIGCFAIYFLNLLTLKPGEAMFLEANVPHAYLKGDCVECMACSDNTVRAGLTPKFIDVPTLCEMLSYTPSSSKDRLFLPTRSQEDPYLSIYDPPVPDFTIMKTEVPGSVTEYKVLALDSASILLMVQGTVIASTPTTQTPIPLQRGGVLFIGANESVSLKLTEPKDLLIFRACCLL
Work on `CCOC(=O)c1c(C)n(Cc2ccccc2)c2ccc(OCC(O)Cn3nc(C)nc3C)cc12` (stereo unspecified) yielded an inhibition of 15.7%.
`Cc1cc(Oc2ccc(C(F)(F)F)cc2[N+](=O)[O-])c2c3c(c(=O)oc2c1)CCC3` gave an inhibition of -1.9%.
`CCn1cc(CN2CCCC(C(=O)c3cccc(OC)c3)C2)c(C)n1` (stereo unspecified) gave an inhibition of 13%.
`C=CCOC(=O)C1=C(C)OC(N)=C(C#N)[C@@]12C(=O)N(CC(N)=O)c1ccccc12` gave an inhibition of -6.8%.
Compound `Cc1cc(/C=C2/C(=O)NC(=O)N(C)C2=O)c(C)n1-c1ccccc1` has an inhibition of 2.6%.
With `Cc1ccnc(-n2c(C)cc(C=C3C(=O)N(C)C(=S)N(C)C3=O)c2C)c1` the inhibition was 23.1%.
Compound `Cc1ccc(N2C(=O)/C(=C/N3CCN(C(=O)c4ccco4)CC3)C(=O)NC2=S)cc1C` has an inhibition of 37.6%.
In the case of `C=CCN1C(=O)/C(=C/c2cc(C)n(-c3ccccn3)c2C)C(=O)NC1=S`, the inhibition is reported as -25.6%.
`CCOC(=O)c1c(C)n(Cc2ccccc2)c2ccc(OCC(O)Cn3nc(C)cc3C)cc12` (stereo unspecified) was tested, and the inhibition was 16.3%.
With `O=C1C(=O)c2cccc3cccc1c23` the inhibition was 17.2%.
In the case of `CCOC(=O)C(NC(=O)C(Cc1ccc(N(CCCl)CCCl)cc1)NC(C)=O)C(C)C` (stereo unspecified), the inhibition is reported as -44.3%.
`CSCCC(N=Cc1c(O)n(-c2ccc(F)cc2)c(=O)[nH]c1=O)C(=O)OC(C)(C)C` (stereo unspecified) was tested, and the inhibition was 12.2%.
With `CNC(=O)OCc1n(C)cc[n+]1C` the inhibition was 20.7%.
With `Cc1cc(C=C2C(=O)N(C)C(=S)N(C)C2=O)c(C)n1-c1cccnc1` the inhibition was 59.6% (active).
In the case of `CCOC(=O)c1c(C)n(Cc2ccccc2)c2ccc(OCC(O)CN3C(=O)CNC3=O)cc12` (stereo unspecified), the inhibition is reported as 60.1% (active).
With `C=CCN1C(=O)/C(=C/c2cc(C)n(-c3cccnc3)c2C)C(=O)NC1=S` the inhibition was 50.2% (active).
`COc1cc(CN2CC3CC(C2)c2cccc(=O)n2C3)cc(OC)c1OC` (stereo unspecified) was tested, and the inhibition was -1.2%.
In the case of `CS(=O)(=O)N1CCN(C(=N)N[N+](=O)[O-])CC1`, the inhibition is reported as -5.1%.
In the case of `Cc1cccc(N2C(=O)/C(=C/N3CCN(C(=O)c4ccco4)CC3)C(=O)NC2=S)c1`, the inhibition is reported as 55.5% (active).
For `Cc1ccc(NC2=NCCCS2)c(C)c1C`, the inhibition was 12.6%.
With `CCOC(=O)C1=C(C)OC(N)=C(C#N)C12C(=O)N(C)c1ccccc12` (stereo unspecified) the inhibition was 5.2%.
With `O=C1NC(=S)N(c2ccc(Br)cc2)C(=O)/C1=C/N1CCN(C(=O)c2ccco2)CC1` the inhibition was 25.8%.
For `CCN(CC)CCCN=Cc1c(O)n(CCc2ccc(OC)c(OC)c2)c(=O)[nH]c1=O`, the inhibition was -10.4%.
For `Cc1cc(C=C2C(=O)N(C)C(=O)N(C)C2=O)c(C)n1-c1ccccc1`, the inhibition was -25.1%.
`C/C(=N\N1CCCCC1c1cccnc1)c1c(O)n(C2CCCCC2)c(=S)[nH]c1=O` (stereo unspecified) showed an inhibition of 5.8%.
For `O=C1C=Cc2ccccc2C1=O`, the inhibition was 79.1% (active).
In the case of `COc1cc2c(cc1O)C[C@H]1NCCc3cc4c(c-2c31)OCO4`, the inhibition is reported as 6.6%.
`O=C(CNC(=O)c1cccc(Cl)c1)Nc1ccc(Br)cc1C(=O)c1ccccc1` showed an inhibition of 17.1%.
`O=C(NC(=O)N1CCC2(CC1)OCCO2)c1ccc(Cl)cc1` gave an inhibition of 10.2%.
For `Nc1ccc(Cl)cc1C(=O)c1ccccc1Cl`, the inhibition was 5.4%.
With `CNC(C(=O)c1ccccc1)C(OC)c1ccc(C)cc1` (stereo unspecified) the inhibition was -37.6%.
`CCN(CC)c1ccc(N=Cc2c(O)n(CCC3=CCCCC3)c(=O)[nH]c2=O)cc1` was tested, and the inhibition was 24.6%.
In the case of `CCN(CC)P(c1n(C)cc[n+]1C)N(CC)CC`, the inhibition is reported as 54.3% (active).
Work on `CN(C)C(=O)OCc1n(C)cc[n+]1C` yielded an inhibition of -9.3%.
With `CCN(CC)c1ccc(N=Cc2c(O)n(CCc3ccc(OC)c(OC)c3)c(=O)[nH]c2=O)cc1` the inhibition was 50% (active).
In the case of `O=C(NC1(C(F)(F)F)Oc2ccccc2O1)N1CCC2(CC1)OCCO2`, the inhibition is reported as 32.9%.
With `O=C(NC1(C(F)(F)F)Oc2ccc(Cl)cc2O1)N1CCC2(CC1)OCCO2` (stereo unspecified) the inhibition was 79.1% (active).
For `O=C1C(=O)c2ccccc2-c2ccccc21`, the inhibition was 25.8%.
For `CC(=O)Nc1ccccc1C(=O)OCc1ccc(F)cc1`, the inhibition was 1.8%.
In the case of `C#CCN1C(=O)C2(C(C#N)=C(N)OC(C)=C2C(=O)OCc2ccccc2)c2ccccc21` (stereo unspecified), the inhibition is reported as 51.6% (active).
Work on `Cc1cc(N2C(=O)CC(N3CCC(n4c(=O)[nH]c5ccccc54)CC3)C2=O)no1` (stereo unspecified) yielded an inhibition of 6.9%.
